# Measured values taken from PubChem BioAssay (EPA / NIEHS).
# Where “and” joins values, the source holds several entries; their conditions need not be identical. Identical values can stand only once. Records with an inconclusive call do not appear. Calls of active or inactive are those of the source. Rule for the calls, unless noted: active = hit-call score of the fitted dose curve at least 0.9, where 1 is the maximum; inactive = score below 0.9.
# Tests used:
# [1] = IUF_NPC2-5_cell_number_120hr: Cell Number Assessment at 120 hours in the Leibniz Research Institute for Environmental Medicine (IUF) Neural Progenitor Cell Migration and Differentiation Assay (NPC2-5) (AID 2284308);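 note: count of Hoechst-stained nuclei in migration zone around plated human neural progenitor spheres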
# Summary of the method: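 Hoechst-stained nuclei within the migration area were counted by automated high content imaging after 120 h. Single hNPC spheres differentiated on poly-D-lysine/laminin in DMEM/F12 (3:1) with 1% N2, compound present throughout, DMSO ≤0.1%.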
# [2] = IUF_NPC2-5_viability_120hr: Viability Assessment at 120 hours in the Leibniz Research Institute for Environmental Medicine (IUF) Neural Progenitor Cell Migration and Differentiation Assay (NPC2-5) (AID 2284312)
# Summary of the method: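 Alamar blue resorufin fluorescence read after 5 days of differentiation, with compound present from day 0 and replenished at day 3. Primary hNPC spheres on laminin-coated plates, 37C; seven concentrations plus solvent control, fitted against DMSO.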
# [3] = CCTE_Mundy_HCI_iCellGluta_NOG_NeuriteLength: CCTE's Neurite Outgrowth Assay in iCellGluta cells for Neurite Length, Mundy Lab (AID 2284318; active = hit-call score of the fitted dose curve at least 0.9, where 1 is the maximum)
# Summary of the method: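 Automated high-content imaging of betaIII-tubulin (Alexa Fluor-488) and Hoechst-stained cells gave neurite length, normalized to the DMSO baseline.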
# [4] = CCTE_Deisenroth_DEVTOX-GLR_legacy_CellCount: (Legacy) Viability Assessment in CCTE's DevTox GLR-Endo Assay, Deisenroth Lab (AID 2284331); details: actives raise or lower the signal
# Summary of the method: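 Human pluripotent RUES2-GLR cells differentiated 48 h with two 24-h-interval exposures, 10-point 1 nM–200 uM series, 0.2% DMSO. Fixed nuclei counted by high-content imaging (5 fields/well); bidirectional fit vs DMSO, n≥4.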
# [5] = IUF_NPC1_cytotoxicity_72hr: Cytotoxicity Assessment at 72 hours in the Leibniz Research Institute for Environmental Medicine (IUF) Neural Progenitor Cell Proliferation Assay (NPC1) (AID 2284332; active = hit-call score of the fitted dose curve at least 0.9, where 1 is the maximum;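 note: rising LDH signal means more cytotoxicity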)
# Summary of the method: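 Membrane-integrity loss is scored from LDH released into the medium, detected as resorufin fluorescence, with activity fitted upward relative to baseline. Test material stays on human fetal-derived progenitor spheres for 72 h.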
# [6] = CCTE_Mundy_HCI_iCellGluta_NOG_NeuronCount: CCTE's Neurite Outgrowth Assay in iCellGluta cells for Neuron Count, Mundy Lab (AID 2284340; active = hit-call score of the fitted dose curve at least 0.9, where 1 is the maximum;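 note: cells fixed about 48 h after compound addition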)
# Summary of the method: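 Neuron count read by automated high-content imaging of Hoechst 33342 and betaIII-tubulin/Alexa Fluor-488 labelling in human iPSC glutamatergic neurons. Activity fitted relative to DMSO.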
# [7] = CCTE_Mundy_HCI_iCellGluta_NOG_NeuriteCount: CCTE's Neurite Outgrowth Assay in iCellGluta cells for Neurite Count, Mundy Lab (AID 2284342; active = hit-call score of the fitted dose curve at least 0.9, where 1 is the maximum;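 note: chemical exposure about 48 hours starting 2 hours after plating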)
# [8] = system: SRY-box transcription factor 2 (SOX2) Protein Expression, Deisenroth Lab, SOX2 (gene 6657); experiment: CCTE_Deisenroth_DEVTOX-GLR_legacy_Sox2: (Legacy) CCTE's DevTox GLR-Endo Assay Evaluation of SRY-box transcription factor 2 (SOX2) Protein Expression, Deisenroth Lab (AID 2284346)
# Summary of the method: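 Percent Sox2-positive cells was scored by high-content imaging of 5 fields per well. Positivity cutoff was 5x BMAD over the directed endoderm control, and the DMSO median was subtracted. Cells were RUES2-GLR, dosed twice at 24-h intervals over 48 h of differentiation (1 nM-200 uM).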
# [9] = CCTE_Padilla_ZF_Score.Craniofacial: CCTE's 144 Hour Post-fertilization zebrafish Assay Score for Craniofacial Malformation, Padilla Lab (AID 2284405)
# Summary of the method: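 Craniofacial defects were scored at 6 dpf by two blinded observers using stereomicroscopy. Exposure of wild-type embryos began at 6–8 hpf in sealed wells of 10% Hanks' solution at 26C, with chemical removed by rinsing at 5 dpf.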
# [10] = CCTE_Padilla_ZF_Score.Edema: CCTE's 144 Hour Post-fertilization zebrafish Assay Score for Edema Malformation, Padilla Lab (AID 2284406)
# Summary of the method: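 Edema scored at 6 dpf by two blinded observers under a stereo microscope, in single outbred wild-type larvae exposed from 6-8 hpf in sealed wells (Hanks', 26C, 14:10 h light) and chemical-free after a 5 dpf rinse.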
# [11] = CCTE_Padilla_ZF_Score.Spine: CCTE's 144 Hour Post-fertilization zebrafish Assay Score for Spine Malformation, Padilla Lab (AID 2284407)
# Summary of the method: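 Spine malformation scored at 6 dpf by two independent blinded observers under stereomicroscope, after static sealed exposure from 6–8 hpf at 26C in Hanks' solution with rinse on 5 dpf. Positive-direction fit against DMSO control.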
# [12] = system: TTR (gene 7276); experiment: CCTE_GLTED_hTTR_0.5uM: CCTE's human Transthyretin (hTTR) Inhibition Assay, with 0.5uM TTR, Great Lakes Toxicology and Ecology Division (GLTED) Lab (AID 2284320)
# Summary of the method: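 Probe (ANSA) displacement from 0.5 uM human transthyretin was followed by fluorescence (ex 380, em 475) after a 2 h incubation with chemical. Activity was scored as signal loss and fitted positively relative to DMSO.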
# [13] = system: SERPINA7 (gene 6906); experiment: CCTE_GLTED_hTBG: CCTE's human Thyroxine-binding Globulin (TBG) Inhibition Assay, Great Lakes Toxicology and Ecology Division (GLTED) Lab (AID 2284343; active = hit-call score of the fitted dose curve at least 0.9, where 1 is the maximum;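 note: active chemicals lower fluorescence versus DMSO baseline by displacing probe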)
# Summary of the method: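 Human thyroxine-binding globulin was exposed to each chemical for 2 hours, during which the ANSA probe could be displaced. Fluorescence was then measured at 380/475 nm, and loss of signal was analysed relative to DMSO.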
# [14] = system: IYD (gene 389434); experiment: CCTE_GLTED_hIYD: CCTE's human Iodotyrosine Deiodinase (xIYD) Inhibition Assay, Great Lakes Toxicology and Ecology Division (GLTED) Lab (AID 2284317; active = hit-call score of the fitted dose curve at least 0.9, where 1 is the maximum;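 note: cell-free human IYD enzyme made in baculovirus insect cells; iodide freed from monoiodotyrosine measured by cerium arsenite color change at 420 nm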)
# Summary of the method: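 Deiodination of MIT by insect-cell-produced human IYD is measured after a 3 h incubation with test chemical. Free iodide passes through a Dowex column and accelerates Sandell-Kolthoff Ce4+ reduction, read at 420 nm; run in triplicate.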
# [15] = CCTE_Deisenroth_5AR_NBTE_donor: CCTE's 5alpha-reductase NanoBRET Target Engagement Assay […], Deisenroth Lab (AID 2284319); details: actives raise or lower the signal
# Summary of the method: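 HEK293T cells transiently expressing SRD5A2-NanoLuc, exposed 5 h to chemicals (8 points, 10 nM - 29.9 uM), with testosterone tracer for the final 2 h. Donor luminescence at 460 nm read after Nano-Glo substrate plus extracellular NanoLuc inhibitor; bidirectional fit versus DMSO.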
# [16] = CCTE_Deisenroth_5AR_NBTE_acceptor: CCTE's 5alpha-reductase NanoBRET Target Engagement Assay - Autofluorescence Screen, Deisenroth Lab (AID 2284321); details: actives raise or lower the signal;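 note: compound fluorescence in the acceptor channel under 460 nm excitation flags autofluorescence artifacts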
# Summary of the method: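 Autofluorescence check: ToxCast chemicals, nominal 100 uM, excitation 460 nm, n=3 runs. Acceptor fluorescence endpoint, bidirectional fit relative to DMSO. Parent assay in HEK293T, 5 h post-dose.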
# [17] = system: SRD5A2 (gene 6716); experiment: CCTE_Deisenroth_5AR_NBTE_ratio: CCTE's 5alpha-reductase NanoBRET Target Engagement Assay - Ratio, Deisenroth Lab (AID 2284322); details: actives raise or lower the signal
# Summary of the method: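 HEK293T cells transiently expressing an SRD5A2-NanoLuc fusion (20 h post-transfection) were exposed to test chemical (10 nM - 29.9 uM, 8 points) for 3 h, then testosterone tracer for a further 2 h. Acceptor/donor BRET ratio was fitted bidirectionally against DMSO baseline.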
# [18] = TAMU_PeakParms_SingleDonor1434_Asystole: Texas A&M University (TAMU) 1.5-hr Human Induced Pluripotent Stem Cell (iPSC)-derived Cardiomyocytes Calcium (Ca+2) Flux Assay for Cardiotoxicity: Asystole (quiescence of beating) (AID 2284328; active = hit-call score of the fitted dose curve at least 0.9, where 1 is the maximum)
# Summary of the method: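 Average Ca2+-flux peak frequency (beats/s) was recorded in single-donor iPSC-derived cardiomyocytes after 90 min exposure (0.2–100 uM final, 0.5% DMSO). Asystole POD set as EC95 against DMSO, no preprocessing.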
# [19] = system: Brachyury (BRA) Protein Expression, Deisenroth Lab, TBXT (gene 6862); experiment: CCTE_Deisenroth_DEVTOX-GLR_legacy_Bra: (Legacy) CCTE's DevTox GLR-Endo Assay Evaluation of Brachyury (BRA) Protein Expression, Deisenroth Lab (AID 2284329)
# Summary of the method: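 Percent Bra-positive cells, scored by high-content imaging against a threshold of 5x BMAD over the undifferentiated control median, with the 0.2% DMSO median subtracted. RUES2-GLR cultures were dosed twice at 24 h intervals across a 48 h differentiation, at 1 nM–200 uM in ten steps, with n=4 replicates.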
# [20] = system: SRY-box transcription factor 17 (SOX17) Protein Expression, Deisenroth Lab, SOX17 (gene 64321); experiment: CCTE_Deisenroth_DEVTOX-GLR_legacy_Sox17: (Legacy) CCTE's DevTox GLR-Endo Assay Evaluation of SRY-box transcription factor 17 (SOX17) Protein Expression, Deisenroth Lab (AID 2284341); details: actives raise or lower the signal
# Summary of the method: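 RUES2-GLR human pluripotent cells differentiated toward endoderm for 48 h, dosed twice at 24 h intervals (1 nM–200 uM, 10 points). Imaging gives % SOX17+ cells (intensity >5x BMAD above pluripotent control median); bidirectional fit versus 0.2% DMSO.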
compound,measurement,setting,value
CC(C)Cc1ccc(C(C)C(=O)O)cc1 (stereo not drawn),outcome,[1],inactive
same,outcome,[2],inactive
same,AC50,[3],15 µM (active)
same,outcome,[4],inactive
same,outcome,[5],inactive
same,outcome,[6],inactive
same,outcome,[7],inactive
same,outcome,[8],inactive
N[C@@H](CCC(=O)O)C(=O)O,outcome,[1],inactive
same,outcome,[2],inactive
same,outcome,[3],inactive
same,outcome,[5],inactive
same,outcome,[6],inactive
same,outcome,[7],inactive
C=C(C)C(=O)OCCC(F)(F)C(F)(F)C(F)(F)C(F)(F)C(F)(F)C(F)(F)C(F)(F)C(F)(F)F,outcome,[9],inactive
same,outcome,[10],inactive
same,outcome,[11],inactive
O=S(=O)(O)C(F)(F)C(F)(F)OC(F)(F)C(F)(F)F,AC50,[12],2.14 µM (active)
same,outcome,[9],inactive
same,outcome,[10],inactive
same,outcome,[11],inactive
O=c1cc(-c2ccc(O)cc2)oc2cc(O)cc(O)c12,AC50,[13],38.2 µM (active)
O=C(O)C(F)(F)OC(F)(F)C(F)(F)OC(F)(F)C(F)(F)C(F)(F)C(F)(F)F,AC50,[12],0.712 µM (active)
same,outcome,[9],inactive
same,outcome,[10],inactive
same,outcome,[11],inactive
CCCCC(CC)COC(=O)COc1ccc(Cl)cc1C (stereo not drawn),outcome,[1],inactive
same,outcome,[2],inactive
same,AC50,[3],33.4 µM (active)
same,outcome,[5],inactive
same,AC50,[6],39 µM (active)
same,AC50,[7],32.2 µM (active)
CCCCCCCCOC(=O)c1ccc(O)cc1,AC50,[14],39.6 µM (active)
same,AC50,[13],7.24 µM (active)
C=C(F)C(=O)OC(C(F)(F)F)C(F)(F)F,outcome,[9],inactive
same,outcome,[10],inactive
same,outcome,[11],inactive
CC/C(=C(\c1ccccc1)c1ccc(OCCN(C)C)cc1)c1ccccc1,AC50,[14],55.8 µM (active) and 31.5 µM (active)
same,AC50,[15],67.4 µM (active)
same,AC50,[16],64 µM (active)
same,AC50,[17],76.6 µM (active)
same,outcome,[18],inactive
OCC(F)(OC(F)(F)C(F)(OC(F)(F)C(F)(F)C(F)(F)F)C(F)(F)F)C(F)(F)F (stereo not drawn),AC50,[9],34.8 µM (active)
same,outcome,[10],inactive
same,outcome,[11],inactive
CCCCCCCCCCCCOCCOS(=O)(=O)O,AC50,[14],76.7 µM (active)
same,AC50,[15],79 µM (active)
same,AC50,[16],78.4 µM (active)
same,AC50,[17],79.1 µM (active)
same,AC50,[13],50 µM (active)
O=C(O)C(F)(F)C(F)(F)C(F)(F)C(F)(F)C(F)(F)C(F)(F)C(F)(F)C(F)F,AC50,[12],0.53 µM (active)
same,AC50,[13],73.1 µM (active)
same,outcome,[9],inactive
same,outcome,[10],inactive
same,outcome,[11],inactive
CCCO[Si](OCCC)(OCCC)OCCC,outcome,[15],inactive
same,outcome,[16],inactive
same,outcome,[17],inactive
CCCCCCOc1ccc(O)cc1,AC50,[13],33.7 µM (active)
c1ccc2scnc2c1,outcome,[1],inactive
same,outcome,[2],inactive
same,outcome,[3],inactive
same,outcome,[5],inactive
same,outcome,[6],inactive
same,outcome,[7],inactive
O=C1OC2(c3ccc(O)cc3Oc3cc(O)ccc32)c2ccccc21,outcome,[14],inactive
same,AC50,[15],3.88 µM (active)
same,outcome,[16],inactive
same,AC50,[17],10.3 µM (active)
O=S(=O)(O)c1cc(S(=O)(=O)O)c2c(N=Nc3ccccc3)c(O)ccc2c1,outcome,[15],inactive
same,outcome,[16],inactive
same,AC50,[17],10.9 µM (active)
same,AC50,[13],33.9 µM (active)
O=C(O)c1ccccc1O,outcome,[19],inactive
same,outcome,[4],inactive
same,outcome,[20],inactive
same,AC50,[13],50 µM (active)
same,outcome,[8],inactive
O=C(c1ccc(OCCN2CCCCC2)cc1)c1c(-c2ccc(O)cc2)sc2cc(O)ccc12,AC50,[15],50 µM (active)
same,AC50,[16],50 µM (active)
same,AC50,[17],19.1 µM (active)
CCCCCCCCCCCCN1CCOCC1,AC50,[14],51 µM (active)
same,outcome,[15],inactive
same,outcome,[16],inactive
same,outcome,[17],inactive
CNC(=C[N+](=O)[O-])NCCSCc1ccc(CN(C)C)o1,outcome,[18],inactive
N#CCCNCCC#N,outcome,[3],inactive
same,outcome,[18],inactive
same,outcome,[6],inactive
same,outcome,[7],inactive
CC(=O)C1=C(C)[C@@H]2C[C@@]3(C1)[C@H](C)CC[C@H]3C2(C)C,outcome,[15],inactive
same,outcome,[16],inactive
same,outcome,[17],inactive
